Results taken from PubChem BioAssay (NCATS).
Results filed as inconclusive are left out. The source made the active and inactive calls. Unless noted, calls come from the whole dose curve; as a rule, active = well fitted curve in the direction sought with a large enough effect; inconclusive = small, poorly fitted or top-dose-only effect, or another doubt; inactive = no such curve, though single readings can be large; an effect the other way counts as inactive or inconclusive.

Experiments:
[1] = qHTS for differential inhibitors of proliferation of Plasmodium falciparum line D10 (AID 1877);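 note: parasites grown with compound for 72 h before DNA staining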; note: potency is the fitted concentration of half-maximal effect
[2] = qHTS for differential inhibitors of proliferation of Plasmodium falciparum line Dd2 (AID 1882); details: Potency: Plasmodium falciparum Dd2 proliferation inhibition; note: nearly all actives have a fitted effect of over 65% in size; note: potency is the fitted concentration of half-maximal effect
How it was run: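 RBC culture, 0.3% parasitemia / 2.5% Hct final; cpd added by pin tool in DMSO; 72 h, 37 C, 5% CO2; lysis buffer + SYBR Green I, o/n RT dark; FI 485/535; norm. to artemisinin 0.29 uM and DMSO.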

[3] = qHTS for differential inhibitors of proliferation of Plasmodium falciparum line W2 (AID 1883); details: Potency: Plasmodium falciparum W2 proliferation inhibition;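 note: parasites grown with compound for 72 h before lysis and staining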; note: potency is the fitted concentration of half-maximal effect
[4] = qHTS for differential inhibitors of proliferation of Plasmodium falciparum line HB3 (AID 1886); details: Potency: Plasmodium falciparum HB3 proliferation inhibition;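 note: parasites grown with compound for 72 h before SYBR Green readout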; note: potency is the fitted concentration of half-maximal effect
[5] = target: ATP-dependent DNA helicase Q1 (Homo sapiens) (UniProt P46063); assay: qHTS Validation Assay for Inhibitors of RecQ-Like Dna Helicase 1 (RECQ1) (AID 2353)
ATP-dependent DNA helicase Q1 (Homo sapiens), sequence (P46063 whole entry, looked up): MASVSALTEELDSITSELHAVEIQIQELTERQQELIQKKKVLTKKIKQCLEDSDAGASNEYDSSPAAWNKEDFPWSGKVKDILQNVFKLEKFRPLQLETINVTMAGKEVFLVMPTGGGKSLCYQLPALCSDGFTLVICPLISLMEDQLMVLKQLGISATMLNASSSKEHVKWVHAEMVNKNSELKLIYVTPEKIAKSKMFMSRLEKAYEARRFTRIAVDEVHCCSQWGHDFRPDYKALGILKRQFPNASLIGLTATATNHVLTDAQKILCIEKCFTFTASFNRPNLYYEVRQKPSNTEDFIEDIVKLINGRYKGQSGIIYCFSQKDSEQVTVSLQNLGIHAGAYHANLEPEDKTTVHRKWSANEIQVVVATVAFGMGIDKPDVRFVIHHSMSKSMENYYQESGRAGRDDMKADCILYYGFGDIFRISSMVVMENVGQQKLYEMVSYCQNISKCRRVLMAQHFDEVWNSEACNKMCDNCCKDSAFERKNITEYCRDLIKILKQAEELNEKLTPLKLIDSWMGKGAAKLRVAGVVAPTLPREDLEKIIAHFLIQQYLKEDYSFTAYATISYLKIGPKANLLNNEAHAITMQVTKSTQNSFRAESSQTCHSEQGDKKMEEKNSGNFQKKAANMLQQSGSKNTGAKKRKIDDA
How it was run: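 RECQ1T1 50 nM; forked duplex (20 bp + 30-nt ss tails) 200 nM, ATP 2 mM final; pH 8.0, 2 mM MgCl2, 2.5 ug/ml poly(dI-dC); 15 min compound preincubation; discontinuous kinetic read over 2 h at RT.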

[6] = target: RecQ-like DNA helicase BLM (Homo sapiens) (UniProt P54132); assay: qHTS Validation Assay for Inhibitors of Bloom's syndrome helicase (BLM) (AID 2364)
RecQ-like DNA helicase BLM (Homo sapiens), sequence (P54132 whole entry, looked up): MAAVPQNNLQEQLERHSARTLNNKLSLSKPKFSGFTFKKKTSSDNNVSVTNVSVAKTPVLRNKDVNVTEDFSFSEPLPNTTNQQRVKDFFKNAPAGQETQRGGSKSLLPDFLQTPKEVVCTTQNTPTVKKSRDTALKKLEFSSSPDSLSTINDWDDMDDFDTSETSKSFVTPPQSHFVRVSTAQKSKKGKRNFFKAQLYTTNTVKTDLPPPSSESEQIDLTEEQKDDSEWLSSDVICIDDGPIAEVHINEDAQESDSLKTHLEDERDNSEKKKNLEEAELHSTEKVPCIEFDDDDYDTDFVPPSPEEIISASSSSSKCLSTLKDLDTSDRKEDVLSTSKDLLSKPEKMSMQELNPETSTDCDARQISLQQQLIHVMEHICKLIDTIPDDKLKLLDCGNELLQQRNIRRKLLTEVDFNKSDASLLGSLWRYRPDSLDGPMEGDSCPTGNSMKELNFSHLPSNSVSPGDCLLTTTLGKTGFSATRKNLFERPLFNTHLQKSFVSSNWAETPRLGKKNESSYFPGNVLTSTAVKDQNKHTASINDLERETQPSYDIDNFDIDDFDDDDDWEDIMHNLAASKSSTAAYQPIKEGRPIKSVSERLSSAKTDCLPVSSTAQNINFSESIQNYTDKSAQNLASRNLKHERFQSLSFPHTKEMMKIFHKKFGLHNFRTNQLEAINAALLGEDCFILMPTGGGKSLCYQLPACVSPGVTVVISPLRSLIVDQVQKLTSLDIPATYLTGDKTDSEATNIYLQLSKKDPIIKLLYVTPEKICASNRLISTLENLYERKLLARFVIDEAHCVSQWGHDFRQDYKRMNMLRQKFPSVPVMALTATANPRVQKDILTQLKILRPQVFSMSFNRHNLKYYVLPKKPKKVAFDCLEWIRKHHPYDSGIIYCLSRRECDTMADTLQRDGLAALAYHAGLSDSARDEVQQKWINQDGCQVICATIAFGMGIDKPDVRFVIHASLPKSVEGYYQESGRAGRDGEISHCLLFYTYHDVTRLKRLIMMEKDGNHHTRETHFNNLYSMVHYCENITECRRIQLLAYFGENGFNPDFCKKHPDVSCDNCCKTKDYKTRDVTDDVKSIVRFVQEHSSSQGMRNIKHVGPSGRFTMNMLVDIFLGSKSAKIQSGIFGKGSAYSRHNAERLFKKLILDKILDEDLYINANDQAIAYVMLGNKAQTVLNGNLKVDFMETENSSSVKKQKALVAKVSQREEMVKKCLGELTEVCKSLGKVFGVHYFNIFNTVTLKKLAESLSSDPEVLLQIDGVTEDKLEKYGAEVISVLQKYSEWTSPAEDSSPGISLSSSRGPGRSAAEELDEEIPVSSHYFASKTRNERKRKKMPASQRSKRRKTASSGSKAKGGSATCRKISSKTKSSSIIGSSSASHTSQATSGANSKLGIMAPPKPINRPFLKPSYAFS
How it was run: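 Forked 20-bp duplex substrate (200 nM, TAMRA/BHQ-2) plus 2 mM ATP added after 15 min compound preincubation with 50 nM enzyme, pH 8.0, poly(dI-dC) 2.5 ug/ml. Strand separation followed by fluorescence (525/598 nm) over 2 h, normalized to enzyme-free and DMSO controls.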

[7] = High Content Imaging Cell-Based qHTS for Inhibitors of the mTORC1 Signaling Pathway in MEF Cells (AID 2667); note: potency is the fitted concentration of half-maximal effect
How it was run: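 Tsc2-/-, p53-/- MEFs stably re-expressing WT Tsc2, grown in DMEM + 10% FBS, were treated with compounds for 24 hrs at 37 degree Celsius, fixed, and stained with Alexa-488 phospho-rpS6 Ser235/236 antibody plus Hoechst; results given as % positive cells.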

[8] = target: Ubiquitin carboxyl-terminal hydrolase 2 (Homo sapiens) (UniProt O75604); assay: qHTS Validation Assay for Inhibitors of Ubiquitin-specific Protease USP2a Using CHOP2 as the Reporter (AID 463106)
Ubiquitin carboxyl-terminal hydrolase 2 (Homo sapiens), sequence (O75604 whole entry, looked up): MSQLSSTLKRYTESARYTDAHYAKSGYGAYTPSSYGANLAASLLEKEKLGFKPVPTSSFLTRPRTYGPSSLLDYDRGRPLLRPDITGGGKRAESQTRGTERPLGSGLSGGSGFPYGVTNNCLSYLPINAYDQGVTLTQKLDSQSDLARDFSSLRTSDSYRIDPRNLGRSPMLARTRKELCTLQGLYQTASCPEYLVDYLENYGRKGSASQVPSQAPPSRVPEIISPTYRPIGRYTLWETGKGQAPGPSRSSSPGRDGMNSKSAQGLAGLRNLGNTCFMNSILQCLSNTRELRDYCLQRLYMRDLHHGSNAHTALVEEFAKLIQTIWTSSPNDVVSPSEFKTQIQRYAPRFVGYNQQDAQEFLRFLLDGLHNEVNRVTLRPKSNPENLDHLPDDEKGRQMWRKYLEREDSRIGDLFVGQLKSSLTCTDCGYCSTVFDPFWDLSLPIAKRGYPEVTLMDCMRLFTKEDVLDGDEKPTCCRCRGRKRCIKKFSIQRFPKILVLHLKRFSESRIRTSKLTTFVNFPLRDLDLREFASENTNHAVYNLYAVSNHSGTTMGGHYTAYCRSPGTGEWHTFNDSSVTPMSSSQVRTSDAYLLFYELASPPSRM
How it was run: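 Readout was coupled fluorescence (Ex 485/Em 531 nm), read 60 min after adding 25 nM final Ub-CHOP2 and 25 nM reporter substrate. Beforehand, 10 nM final USP2 core had 30 min at RT with compound in pH 8.0 buffer. Curves were fitted after normalization to NEM and flagged for artifacts using time-zero reads.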

[9] = target: DNA polymerase III PolC-type (Bacillus subtilis (strain 168)) (UniProt P13267); assay: qHTS Validation Assay for the Inhibitors of DNA Replication in Gram-Positive Bacteria (AID 485295);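 note: reconstituted holoenzyme with PolC plus beta clamp SSB and primase; PicoGreen fluorescence of double-stranded DNA made on primed circular M13 template; series mostly up to about 57 µM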
DNA polymerase III PolC-type (Bacillus subtilis (strain 168)), sequence (P13267 whole entry, looked up): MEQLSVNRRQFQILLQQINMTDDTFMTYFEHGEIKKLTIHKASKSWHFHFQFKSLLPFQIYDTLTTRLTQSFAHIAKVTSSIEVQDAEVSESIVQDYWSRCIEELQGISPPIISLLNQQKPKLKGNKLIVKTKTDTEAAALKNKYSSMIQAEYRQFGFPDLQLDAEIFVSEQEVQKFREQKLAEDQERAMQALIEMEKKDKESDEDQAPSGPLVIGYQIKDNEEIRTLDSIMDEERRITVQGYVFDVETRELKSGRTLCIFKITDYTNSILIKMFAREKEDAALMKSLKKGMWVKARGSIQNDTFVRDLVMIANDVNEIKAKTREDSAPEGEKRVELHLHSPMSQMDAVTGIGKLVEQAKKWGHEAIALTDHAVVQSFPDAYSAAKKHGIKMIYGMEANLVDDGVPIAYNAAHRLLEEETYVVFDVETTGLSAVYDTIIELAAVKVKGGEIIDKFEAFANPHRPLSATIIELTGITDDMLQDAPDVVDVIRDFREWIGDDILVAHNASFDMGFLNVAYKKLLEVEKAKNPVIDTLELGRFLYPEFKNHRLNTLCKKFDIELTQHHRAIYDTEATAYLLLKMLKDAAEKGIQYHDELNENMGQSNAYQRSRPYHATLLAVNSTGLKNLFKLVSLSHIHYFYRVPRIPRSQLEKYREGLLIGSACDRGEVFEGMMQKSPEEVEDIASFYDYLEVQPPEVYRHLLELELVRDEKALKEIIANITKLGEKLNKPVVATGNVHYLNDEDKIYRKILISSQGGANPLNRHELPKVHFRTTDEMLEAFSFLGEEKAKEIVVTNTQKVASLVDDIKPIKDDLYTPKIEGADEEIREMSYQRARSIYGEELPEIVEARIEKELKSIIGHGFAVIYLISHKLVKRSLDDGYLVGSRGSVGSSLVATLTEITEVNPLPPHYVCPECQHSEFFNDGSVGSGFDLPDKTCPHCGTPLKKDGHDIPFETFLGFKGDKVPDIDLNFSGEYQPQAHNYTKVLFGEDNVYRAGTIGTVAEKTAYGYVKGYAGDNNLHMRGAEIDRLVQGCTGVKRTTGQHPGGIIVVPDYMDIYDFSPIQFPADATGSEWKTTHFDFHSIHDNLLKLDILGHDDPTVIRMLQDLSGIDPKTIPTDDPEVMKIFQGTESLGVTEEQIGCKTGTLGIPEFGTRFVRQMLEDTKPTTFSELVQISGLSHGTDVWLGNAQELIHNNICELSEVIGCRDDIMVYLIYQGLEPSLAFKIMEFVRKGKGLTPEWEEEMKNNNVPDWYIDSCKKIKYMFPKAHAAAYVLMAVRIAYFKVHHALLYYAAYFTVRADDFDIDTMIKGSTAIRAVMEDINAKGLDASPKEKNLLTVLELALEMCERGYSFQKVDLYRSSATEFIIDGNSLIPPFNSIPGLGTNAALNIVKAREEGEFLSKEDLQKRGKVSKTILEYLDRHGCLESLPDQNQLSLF
How it was run: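 Inhibition of DNA synthesis by the reconstituted PolC holoenzyme, monitored through PicoGreen staining of dsDNA formed from ssM13Gori, dNTPs and NTPs, with compound preincubation and room-temperature reaction.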

[10] = target: Tumor susceptibility gene 101 protein (Homo sapiens) (UniProt Q99816); assay: qHTS Validation Assay for Iinhibitors of HIV-1 Budding by Blocking the Interaction of PTAP/TSG101 (AID 485342; calls by dose curve)
Tumor susceptibility gene 101 protein (Homo sapiens), sequence (Q99816 whole entry, looked up, the tested form may be a part): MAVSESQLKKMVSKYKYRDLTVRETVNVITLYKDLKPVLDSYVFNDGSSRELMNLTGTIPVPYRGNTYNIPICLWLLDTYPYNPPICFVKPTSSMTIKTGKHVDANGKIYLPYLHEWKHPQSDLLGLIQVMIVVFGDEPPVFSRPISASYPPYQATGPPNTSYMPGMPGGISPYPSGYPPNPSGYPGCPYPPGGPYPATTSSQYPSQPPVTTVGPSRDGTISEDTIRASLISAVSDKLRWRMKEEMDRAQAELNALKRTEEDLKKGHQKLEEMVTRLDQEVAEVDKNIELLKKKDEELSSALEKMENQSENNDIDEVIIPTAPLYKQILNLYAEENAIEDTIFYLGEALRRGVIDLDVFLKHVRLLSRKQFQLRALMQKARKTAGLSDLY
How it was run: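 Compound wells held the Tsg101 binding domain (10 uM) and a FITC-conjugated PTAP peptide (50 nM) in buffer at pH 7.5 containing 0.15 M NaCl and 0.01% Tween 20; polarization was recorded after 20 min, r.t.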

[11] = target: Beta-2 adrenergic receptor (Homo sapiens) (UniProt P07550); assay: qHTS validation assay of beta-arrestin-biased ligands of beta2-adrenergic receptor (AID 485366)
How it was run: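 Agonism was measured as beta-arrestin recruitment to recombinant beta2-AR, releasing tTA to drive luciferase. Cells were exposed for 18 hr at 37 degrees C to a series up to 46 microM. %Activity from corrected luminescence gave concentration-response curves.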

[12] = target: ATP-dependent 6-phosphofructokinase (Trypanosoma brucei brucei) (UniProt O15648); assay: qHTS Validation Assay to Find Inhibitors of T. brucei phosphofructokinase (AID 485368)
ATP-dependent 6-phosphofructokinase (Trypanosoma brucei brucei), sequence (O15648 whole entry, looked up): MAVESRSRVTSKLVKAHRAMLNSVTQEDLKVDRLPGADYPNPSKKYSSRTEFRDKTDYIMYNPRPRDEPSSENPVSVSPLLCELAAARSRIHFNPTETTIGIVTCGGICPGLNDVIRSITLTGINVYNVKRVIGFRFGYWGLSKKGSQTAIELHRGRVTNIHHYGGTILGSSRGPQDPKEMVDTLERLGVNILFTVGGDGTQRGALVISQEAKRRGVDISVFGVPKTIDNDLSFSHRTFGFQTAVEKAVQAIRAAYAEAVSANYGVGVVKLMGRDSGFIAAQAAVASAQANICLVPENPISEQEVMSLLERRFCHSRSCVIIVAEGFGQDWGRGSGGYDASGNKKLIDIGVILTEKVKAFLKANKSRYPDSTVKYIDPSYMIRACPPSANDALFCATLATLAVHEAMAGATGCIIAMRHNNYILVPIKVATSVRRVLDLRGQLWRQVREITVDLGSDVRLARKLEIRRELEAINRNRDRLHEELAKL
How it was run: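 ADP-Glo luminescence, two-step: residual ATP depleted, then ADP converted to ATP for luciferase. Enzyme 1.25 nM, F6P 0.5 mM, ATP 0.1 mM, pH 8.0 TEA buffer, 45 min RT. Curves fitted and classed by quality and efficacy.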

[13] = target: Ferritin light chain (Equus caballus) (UniProt P02791); assay: qHTS Validation Assay for Identification of Novel General Anesthetics (AID 2323); note: series mostly up to about 77 µM
How it was run: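 Normalized fluorescence response, scaled between free 1-AMA and 1-AMA/apoferritin complex, fitted to a four-parameter Hill equation for concentration-effect values. Binding mix: 10 uM horse-spleen apoferritin, 50% saturated 1-AMA in PBS; read 380/535 nm after 10 min.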

[14] = Cytometric Cell-Based qHTS for Inhibitors of the mTORC1 Signaling Pathway in MEF (Tsc2-/-, p53-/-) Cells (AID 2660); note: potency is the fitted concentration of half-maximal effect
How it was run: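 Immunofluorescence qHTS of rpS6 Ser235/236 phosphorylation: MEFs (Tsc2-/-, p53-/-) treated 24 h, 37 C, in DMEM + 10% FBS. Alexa-488 signal normalized to PI count, referenced to rapamycin (7.5 nM) and DMSO; PI cell number recorded for viability.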

[15] = High Content Imaging Cell-Based qHTS for Inhibitors of the mTORC1 Signaling Pathway in MEF (Tsc2-/-, p53-/-) Cells (AID 2666);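 note: percent of cells scored positive for phospho-rpS6 Ser235/236 immunostaining by imaging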; note: potency is the fitted concentration of half-maximal effect
How it was run: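 Tsc2-/-, p53-/- MEFs (empty-vector stable) grown in DMEM + 10% FBS were exposed to compounds for 24 hrs at 37 degree Celsius, fixed, and stained with Alexa-488 anti-phospho-rpS6 Ser235/236 plus Hoechst. Imaging gave the percentage of positive cells per well.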

[16] = Validation screen for small molecules that induce DNA re-replication in MCF 10A normal breast cells (AID 463097); note: nearly all actives have a fitted effect of over 60% in size
How it was run: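 Following 48 hr compound incubation (37 C, 5% CO2), MCF 10A cells receive Hoechst for 40 min at 37 C. Nuclei are then scanned (excitation 405 nm, emission 500-530 nm) for total fluorescence intensity.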

[17] = Quantitative high throughput screen for delayed death inhibitors of the malarial parasite plastid, 96 hour incubation (AID 488745); note: nearly all actives have a fitted effect of over 70% in size; note: potency is the fitted concentration of half-maximal effect
How it was run: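 Luciferase-expressing P. falciparum, infected RBCs 2% Hct/0.1% parasitemia (final); 96 h cpd exposure, 37 C, 5% CO2; RPMI 1640 + 0.5% Albumax, bicarbonate, gentamycin. Readout: luminescence loss = growth inhibition.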

[18] = Cytometry Cell-Based qHTS for Inhibitors of the mTORC1 Signaling Pathway in MEF cells (AID 2668); note: potency is the fitted concentration of half-maximal effect
How it was run: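 In MEFs grown in DMEM + 10% FBS, a 24 hrs compound exposure preceded imaging of phospho-rpS6 Ser235/236 by laser-scanning cytometry.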

[19] = qHTS Assay for Modulators of Human Peripheral Myelin Protein 22 (PMP22) Expression/Activity (AID 1967; active = well fitted curve in the direction sought with a large enough effect in the signal ratio; the % refers to the signal ratio)
How it was run: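 Engineered MSC80 cells, Pmp22-promoter green and EF-alpha red luciferase reporters; 24h compound treatment at 37 °C. Concentration-response fits on green, red and ratio signals, each overlap-corrected, with %Activity normalized to untreated wells.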

Measured: Potency

CSc1ccc2c(c1)C(N1CCN(C)CC1)Cc1ccccc1S2 (stereo not drawn)
active: [1] 12.6 µM | [2] 8.91 µM | [3] 4.47 µM | [4] 10 µM
inactive: [5] | [6] | [7] | [8] | [9] | [10] | [11] | [12]

CN(C)CCCN1c2ccccc2Sc2ccc(Cl)cc21
active: [1] 12.6 µM | [2] 12.6 µM | [3] 3.55 µM | [4] 8.91 µM
inactive: [13] | [5] | [6] | [14] | [15] | [8] | [9] | [10] | [11] | [12]

C[C@H]1O[C@@H](n2cc(F)c(=O)[nH]c2=O)[C@H](O)[C@@H]1O
inactive: [1] | [2] | [3] | [4] | [13] | [5] | [6] | [16] | [17]

CC(CN(C)C)CN1c2ccccc2CCc2ccccc21 (stereo not drawn)
active: [1] 11.2 µM | [3] 6.31 µM | [4] 11.2 µM
inactive: [13] | [5] | [6] | [14] | [15] | [7] | [18] | [16] | [8] | [9] | [10] | [11] | [12]

CSc1ccc2c(c1)N(CCC1CCCCN1C)c1ccccc1S2 (stereo not drawn)
inactive: [13] | [5] | [6] | [7] | [8] | [9] | [10] | [11]
active: [1] 12.6 µM | [2] 12.6 µM | [3] 5.01 µM | [4] 8.91 µM

CN(C)CC[C@@H](c1ccc(Cl)cc1)c1ccccn1
inactive: [1] | [4] | [13] | [5] | [14] | [15] | [7] | [18] | [16] | [8] | [9] | [10] | [11] | [17]
active: [2] 3.98 µM | [3] 1 µM

CC(C)(C(=O)O)c1ccc(C(O)CCCN2CCC(C(O)(c3ccccc3)c3ccccc3)CC2)cc1 (stereo not drawn)
inactive: [1] | [2] | [4] | [19] | [5] | [14] | [15] | [7] | [18] | [16] | [8] | [9] | [10] | [11] | [17]

CC1=C(CC(=O)O)c2cc(F)ccc2/C1=C\c1ccc(S(C)(=O)=O)cc1
inactive: [1] | [2] | [13] | [5] | [6] | [14] | [15] | [7] | [18] | [16] | [8] | [9] | [10] | [11] | [12]

CC(=O)OCC(=O)[C@@]1(O)CC[C@H]2[C@@H]3CCC4=CC(=O)CC[C@]4(C)[C@H]3C(=O)C[C@@]21C
inactive: [1] | [2] | [4] | [13] | [5] | [14] | [15] | [7] | [18] | [16] | [8] | [9] | [10] | [11] | [12] | [17]

NC(N)=NCCC[C@H](N)C(=O)O
inactive: [1] | [2] | [3] | [4] | [13] | [5] | [6] | [14] | [15] | [7] | [18] | [16] | [8] | [9] | [10] | [11] | [17]

N=c1c[n+](N2CCOCC2)[n-]o1
inactive: [1] | [2] | [4] | [19] | [13] | [5] | [6] | [14] | [15] | [7] | [18] | [16] | [8] | [9] | [10] | [11] | [12] | [17]

CCCCCCCCCCCCCCCC(=O)NCCO
inactive: [1] | [2] | [19] | [13] | [5] | [6] | [14] | [15] | [7] | [18] | [16] | [8] | [9] | [10] | [11] | [12]
active: [3] 3.16 µM

CCN(CC)CCCC(C)Nc1c2ccc(Cl)cc2nc2ccc(OC)cc12 (stereo not drawn)
active: [1] 0.0891 µM | [2] 0.126 µM | [3] 0.0891 µM | [4] 0.0891 µM | [14] 16.5 µM | [15] 18.5 µM | [7] 14.7 µM | [17] 0.0117 µM
inactive: [6] | [9] | [10] | [11] | [12]

CC(C)C(=O)c1c(C(C)C)nn2ccccc12
inactive: [1] | [2] | [13] | [5] | [14] | [15] | [7] | [18] | [16] | [8] | [9] | [10] | [11] | [12] | [17]

Cc1cc(N)c2ccccc2[n+]1CCCCCCCCCC[n+]1c(C)cc(N)c2ccccc21
inactive: [13] | [5] | [6] | [14] | [15] | [8] | [9] | [10] | [11]
active: [1] 0.112 µM | [2] 2.24 µM | [4] 0.126 µM | [18] 7.36 µM
